From PubChem BioAssay
Akt phos inh – blocks phosphorylation of Akt. Neuro2A IGF-stimulated pAkt S473 HTRF, 20 min; hits give low values. activity change, % for hits at 50 µM. actives 0.32% (n = 360,000). AID 651550; in the data active = activity change below about -80%; inconclusive = mostly about -51% to -80%; note: % is set by controls: 0 for no effect and ±100 for the full control effect
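Single-point screen (50 µM final compound) in Neuro2A cells stimulated 20 min with 6 nM IGF at 37 deg C. After lysis, Ser473-phosphorylated Akt read by HTRF (ex 330 nm, em 615/665 nm) as the 665/615 ratio.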
gsp antag – gsp mutant antagonism. gsp-mutant cells, cAMP HTRF, 30 min. Potency, µM (titrated, usually from 76.9 µM), inactives show at the highest dose activity change, negative = inhibition, hits mostly inhibitors. actives 0.4% (n = 340,000). AID 624288; calls by dose curve; cell line not stated here;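 note: intracellular cAMP measured with PDE inhibitor Ro 20-1724 present during compound exposure; potency is the fitted concentration of half-maximal effect; % is set by controls: 0 for no effect and ±100 for the full control effect; nearly all actives have a fitted effect of over 65% in size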
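HTRF cAMP read-out (cAMP-d2 plus anti-cAMP antibody-K in lysis buffer, 30 min RT). Before lysis, cells are exposed to compounds with […] for 30 min at 37C in DPBS containing Ca/Mg, BSA and Tween 20.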
RXFP1 antagonist – RXFP1 (human) relaxin receptor antagonism. actives 0.59% (n = 350,000). Q9HBX9. HEK293-RXFP1, relaxin-stimulated cAMP HTRF, 30 min; hits give low values. activity change, negative = inhibition, % at 57.5 µM;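 active = activity change of -60% or lower, but not beyond a set lower limit; inconclusive = change between -60% and -40%, or beyond the set limit; inactive = change above -40%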; note: % is set by controls: 0 for no effect and ±100 for the full control effect
Target sequence (Q9HBX9 whole entry, looked up): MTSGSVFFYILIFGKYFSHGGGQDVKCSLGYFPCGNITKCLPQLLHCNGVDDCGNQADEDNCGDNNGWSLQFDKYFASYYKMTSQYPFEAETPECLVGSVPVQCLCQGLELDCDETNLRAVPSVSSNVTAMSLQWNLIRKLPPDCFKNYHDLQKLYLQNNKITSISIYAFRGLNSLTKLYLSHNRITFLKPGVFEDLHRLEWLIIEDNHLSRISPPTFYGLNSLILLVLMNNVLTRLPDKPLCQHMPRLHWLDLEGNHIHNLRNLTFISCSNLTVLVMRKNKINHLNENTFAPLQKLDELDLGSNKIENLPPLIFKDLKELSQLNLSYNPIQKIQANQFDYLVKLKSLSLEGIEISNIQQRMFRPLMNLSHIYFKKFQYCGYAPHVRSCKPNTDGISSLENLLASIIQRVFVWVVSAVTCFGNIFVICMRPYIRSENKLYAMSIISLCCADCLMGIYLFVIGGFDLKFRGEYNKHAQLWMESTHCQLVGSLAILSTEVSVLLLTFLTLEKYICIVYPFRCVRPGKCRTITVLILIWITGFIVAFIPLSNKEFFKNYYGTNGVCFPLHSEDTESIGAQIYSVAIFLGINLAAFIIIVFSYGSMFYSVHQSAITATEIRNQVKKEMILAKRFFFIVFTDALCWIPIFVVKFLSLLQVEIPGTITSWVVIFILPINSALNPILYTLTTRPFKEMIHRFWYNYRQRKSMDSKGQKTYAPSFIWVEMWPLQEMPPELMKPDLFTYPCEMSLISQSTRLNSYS
RXFP1 ag – agonists of human relaxin receptor RXFP1; Q9HBX9; HEK293T-RXFP1 cAMP TR-FRET, 30 min; response scale: percent of porcine relaxin response, buffer zero; Potency, µM (series often up to 57.5 µM), for the others: top-dose activation, usual class: activators; actives 0.3% (n = 370,000); active = well fitted activation curve with a large enough effect; inconclusive = small, poorly fitted or top-dose-only effect; note: potency is the fitted concentration of half-maximal effect; % is set by controls: 0 for no effect and ±100 for the full control effect; nearly all actives have a fitted effect of over 60% in size
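HEK293 cells stably expressing RXFP1, treated 30 min at 37C with compounds plus PDE4 inhibitor Ro 20174; cAMP measured by HTRF TR-FRET. Normalized to buffer and 29 nM porcine relaxin; EC50 by Hill fit.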
gsp ag – activates gsp, the McCune-Albright syndrome mutation; gsp mutant cells, cAMP HTRF, 30 min; Potency, µM (highest dose often 76.9 µM), inactives show at the highest dose activation (cAMP increase), usual class: activators; actives 0.13% (n = 340,000); AID 624287; active = well fitted activation curve with a large enough effect; inconclusive = small, poorly fitted or top-dose-only effect, or another doubt; inactive = no such curve, though single readings can be large or run the other way; cell line not stated here;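 note: phosphodiesterase inhibitor Ro 20-1724 added with compounds to block cAMP breakdown; potency is the fitted concentration of half-maximal effect; nearly all actives have a fitted effect of over 60% in size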
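Cells in DMEM/10% FBS with G418 were pretreated with compounds in DMSO plus […] (300 uM stock) for 30 min at 37C. cAMP was measured by HTRF (cAMP-d2 plus anti-cAMP antibody-K) after 30 min at room temperature.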
Active calls of the source: *; ! = repeats disagree; [ ] = remark or other dose. A selection: hits, their analogues and other compounds. The true share with any hit is near 1.2%.

How did O=C(NCc1ccccc1)c1cccc(Nc2nc3ccccc3n3nnnc23)c1 do in these assays?
RXFP1 antagonist: 1.8; RXFP1 ag: inconclusive

What do the screens show for `COCCOC(=O)c1c(N)n(Cc2ccccc2)c2nc3ccccc3nc12`?
Akt phos inh: inactive; gsp antag: 3.1%; RXFP1 antagonist: 13.6; RXFP1 ag: 4.6%; gsp ag: 18.1%

What do the screens show for `CCCOC(=O)c1c(N)n(Cc2cccs2)c2nc3ccccc3nc12`?
Akt phos inh: -115.0%*; gsp antag: 9.0%; RXFP1 antagonist: -5.8; RXFP1 ag: -1.2%; gsp ag: -32.5%

Results for COc1nn(CSP(=S)(OC)OC)c(=O)s1 ?
RXFP1 antagonist: 40.5

Results for Cc1c(N=Nc2c(O)[nH]c(=S)[nH]c2=O)c(=O)n(-c2ccccc2)n1C ?
Akt phos inh: inactive; gsp antag: 2.5%; RXFP1 antagonist: 12.2; RXFP1 ag: -1.6%; gsp ag: 4.8%[15.4 µM]

Results for Cn1c(O)c(Cc2ccc(OCc3ccccc3)cc2)c(=O)n(C)c1=O ?
Akt phos inh: inactive; gsp antag: 7.08µM*; RXFP1 antagonist: -2.9; RXFP1 ag: 2.6%; gsp ag: -7.1%

What do the screens show for `C[C@]12Cc3cn[nH]c3C[C@@H]1CC[C@@H]1[C@@H]2CC[C@@]2(C)[C@H]1CC[C@]2(C)O`?
RXFP1 antagonist: -30.5

Results for CC[C@H](O)C(C[C@H](C)N(C)C)(c1ccccc1)c1ccccc1 ?
RXFP1 antagonist: 17.6

Results for O=C(c1ccccc1)c1ccc(N=Nc2c(O)[nH]c(=O)[nH]c2=O)cc1 ?
Akt phos inh: inactive; gsp antag: -2.3%; RXFP1 antagonist: 9.2; RXFP1 ag: 4.5%; gsp ag: -8.0%

What do the screens show for `O=C1NC(=O)C(=Cc2ccc(N3CCN(C(=O)c4ccccc4)CC3)c([N+](=O)[O-])c2)C(=O)N1`?
Akt phos inh: inactive; gsp antag: -14.7%; RXFP1 antagonist: -74.8*; RXFP1 ag: -0.6%; gsp ag: 4.6%[15.4 µM]

Results for Oc1ccc(Cl)cc1Cc1ccccc1 ?
Akt phos inh: inactive; gsp antag: 4.2%; RXFP1 antagonist: -82.4*!; gsp ag: -3.1%

How did CCN(C(=O)CN1CC=C(c2ccccc2)CC1)c1c(N)n(Cc2ccccc2)c(=O)[nH]c1=O do in these assays?
Akt phos inh: inactive; gsp antag: 9.6%; RXFP1 antagonist: -61.0*; RXFP1 ag: -0.4%; gsp ag: 7.9%[15.4 µM]

Results for CN(C)CCc1c[nH]c2cccc(O)c12 ?
RXFP1 antagonist: -15.7

How did CC(Cc1ccccc1)NCCCCl (stereo not drawn) do in these assays?
RXFP1 antagonist: -6.6

What do the screens show for `O=c1[nH]c(=S)[nH]c(O)c1N=Nc1ccc(S(=O)(=O)N2CCc3ccccc32)cc1`?
Akt phos inh: inactive; gsp antag: -30.8%; RXFP1 antagonist: -100.1*; RXFP1 ag: -0.2%; gsp ag: 1.8%[15.4 µM]

Results for O=C1NC(=O)N(Cc2ccccc2)C(=O)/C1=C/C=C/c1ccco1 ?
Akt phos inh: inactive; gsp antag: 50.1µM*; RXFP1 antagonist: inconclusive; RXFP1 ag: -2.9%; gsp ag: 18.5%

Results for N#CC(C#N)=NNc1ccc(-n2ccc(C(F)(F)F)n2)cc1 ?
Akt phos inh: inactive; gsp antag: 31.6µM*; RXFP1 antagonist: inconclusive; RXFP1 ag: 0.8%; gsp ag: inconclusive

How did O=C(Nc1ccc(Cl)cc1C(=O)c1ccccc1)c1ccco1 do in these assays?
Akt phos inh: inactive; gsp antag: -15.2%; RXFP1 antagonist: 2.4; RXFP1 ag: 1.9%; gsp ag: -27.3%

Results for O=[N+]([O-])/C=C/c1c(Cl)cccc1Cl ?
Akt phos inh: inactive; gsp antag: 15.4%; RXFP1 antagonist: -67.3*; gsp ag: 7.0%

What do the screens show for `CCOC(=O)C1(c2ccccc2)CCN(CCc2ccc(N)cc2)CC1`?
RXFP1 antagonist: -13.0

What do the screens show for `CN1C(=O)C(=Cc2ccc(N3CCCCCC3)cc2)C(=O)N(C)C1=O`?
Akt phos inh: inactive; gsp antag: 35.5µM*; RXFP1 antagonist: -20.2; RXFP1 ag: -6.8%; gsp ag: -2.2%[15.4 µM]

Results for Cc1[nH]c(=S)c(C#N)c2c1CCCC2 ?
Akt phos inh: inactive; gsp antag: 2.0%; RXFP1 antagonist: 19.6; RXFP1 ag: inconclusive; gsp ag: 14.1µM*

What do the screens show for `O=C1NC(=O)N(Cc2ccco2)C(=O)/C1=C/c1ccc(-c2cccc([N+](=O)[O-])c2)o1`?
Akt phos inh: inactive; gsp antag: -5.8%; RXFP1 antagonist: -66.9*; RXFP1 ag: 1.6%; gsp ag: 2.0%

How did COc1ccccc1OCCCn1cc(C(C)=O)c2ccccc21 do in these assays?
Akt phos inh: inactive; gsp antag: inconclusive; RXFP1 antagonist: -6.6; RXFP1 ag: 3.4%; gsp ag: 4.4%[15.4 µM]

Results for COc1cc(OC)c(OC)cc1/C=C1/C(=O)NC(=O)N(Cc2ccccc2)C1=O ?
Akt phos inh: inactive; gsp antag: 10.1%; RXFP1 antagonist: -63.6*; RXFP1 ag: -0.1%; gsp ag: -3.4%

Results for C=CCN1C(=O)NC(=O)/C(=C\c2ccc(-c3ccccc3[N+](=O)[O-])o2)C1=O ?
Akt phos inh: inactive; gsp antag: -7.9%; RXFP1 antagonist: -100.7*; RXFP1 ag: -2.4%; gsp ag: 0.3%[15.4 µM]

How did COc1ccc(/C=C2/C(=O)N(Cc3ccco3)C(=O)N(C(C)C)C2=O)cc1 do in these assays?
Akt phos inh: inactive; gsp antag: -1.8%; RXFP1 antagonist: -9.7; RXFP1 ag: 2.1%; gsp ag: inconclusive

What do the screens show for `COc1ccc(C2=NCC(=S)Nc3ccc(Cl)cc32)cc1OC`?
Akt phos inh: inactive; gsp antag: -8.7%; RXFP1 antagonist: 0.4; gsp ag: 11.5%

Results for CCC(C)C(C)(COC(N)=O)COC(N)=O (stereo not drawn) ?
RXFP1 antagonist: 3.2

What do the screens show for `CN(CC(=O)Nc1cccc(F)c1)CC(=O)Nc1cccc(S(=O)(=O)N(C)c2ccccc2)c1`?
Akt phos inh: inactive; gsp antag: 50.1µM*; RXFP1 antagonist: -8.8; gsp ag: -0.9%[15.4 µM]

How did COc1cc(CC(C)N)c(OC)cc1C (stereo not drawn) do in these assays?
RXFP1 antagonist: -5.7

Results for C[C@]12CCC(=O)C=C1CC[C@@H]1[C@H]3CC[C@](C)(O)[C@@]3(C)CC[C@@H]12 ?
RXFP1 antagonist: -22.4

What do the screens show for `COc1ccccc1OCCCn1cc(C(=O)C2CC2)c2ccccc21`?
Akt phos inh: inactive; gsp antag: 44.7µM*; RXFP1 antagonist: -20.2; RXFP1 ag: 1.7%; gsp ag: 3.6%[15.4 µM]

How did CCOc1ccc(-c2cc(C)[n+](CCc3ccc(OC)c(OC)c3)c(-c3ccc(OCC)cc3)c2)cc1 do in these assays?
Akt phos inh: inactive; gsp antag: -14.1%; RXFP1 antagonist: -84.3*; RXFP1 ag: 2.0%; gsp ag: 8.7%[15.4 µM]
